# PubChem BioAssay (NCI)
# The panel holds about 79,000 compounds, 15% with a hit somewhere; the sample as a whole holds those more often. Values without a mark were called inactive. Calls of active or inactive are those of the source. Rule as the data show it: active = growth inhibition above about 70%; inactive = the rest.
# Assays:
# [1] = NCI Yeast Anticancer Drug Screen. Data for the rad50 strain (AID 155);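 also: 0% = growth of vehicle-only cultures of the same strain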; settings: S. cerevisiae rad50 strain growth inhibition, active compounds read high
# In short: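 Yeast carrying a defined DNA repair defect were exposed to test compounds, and growth was compared with vehicle-treated controls to give percent inhibition.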
# [2] = NCI Yeast Anticancer Drug Screen. Data for the mec2-1 strain (AID 157); settings: S. cerevisiae mec2-1 strain, active compounds read high
# In short: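 Mutant yeast (mec2-1) grown with compound; growth inhibition relative to vehicle control reported.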
# [3] = NCI Yeast Anticancer Drug Screen. Data for the sgs1 mgt1 strain (AID 161);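 also: 0% = growth of cultures given vehicle only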; settings: S. cerevisiae sgs1 mgt1 strain, active compounds read high
# In short: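 Growth of a repair-deficient yeast mutant was monitored after compound treatment and expressed as inhibition relative to vehicle-treated cultures.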
# [4] = NCI Yeast Anticancer Drug Screen. Data for the cln2 rad14 strain (AID 165);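 also: 0% = growth equal to vehicle treated cultures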; settings: S. cerevisiae cln2 rad14 strain, active compounds read high
# In short: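 Readout is yeast growth inhibition versus vehicle-treated controls, using a strain with cln2 and rad14 alterations exposed to compound.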
# [5] = NCI Yeast Anticancer Drug Screen. Data for the bub3 strain (AID 167); settings: S. cerevisiae bub3 mutant strain, active compounds read high
# In short: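 Compounds were applied to a genetically altered yeast strain carrying a cell-cycle control defect. Growth inhibition was scored against vehicle-treated controls.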
# [6] = NCI Yeast Anticancer Drug Screen. Data for the mlh1 rad18 strain (AID 175); settings: S. cerevisiae mlh1 rad18 strain growth inhibition, active compounds read high
# In short: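 Genetically defined yeast (DNA repair-deficient) exposed to compounds; growth inhibition determined relative to vehicle.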
# [7] = at 5.0 µM (retest, dose inferred, filed as 0.5)
# [8] = at 50.0 µM (retest, dose inferred, filed as 5.0)
SMILES,"growth inhibition [1, 7]","growth inhibition [1, 8]",growth inhibition ([1]; at 50.0 µM),"growth inhibition [2, 7]","growth inhibition [2, 8]",growth inhibition ([2]; at 50.0 µM),"growth inhibition [3, 7]","growth inhibition [3, 8]",growth inhibition ([3]; at 50.0 µM),"growth inhibition [4, 7]","growth inhibition [4, 8]",growth inhibition ([4]; at 50.0 µM),"growth inhibition [5, 7]","growth inhibition [5, 8]",growth inhibition ([5]; at 50.0 µM),"growth inhibition [6, 7]","growth inhibition [6, 8]",growth inhibition ([6]; at 50.0 µM)
CS(=O)(=O)n1c(C(O)c2ccccc2)nc2ccccc21 (stereo not given),-4%,4%,8.95%,10%,-1%,17.8%,2%,8%,3.1%,-82%,-1%,27.8%,5%,38%,5.6%,0%,1%,14.2%
CN(C)CCC(=O)[C@@]1(O)CC[C@H]2[C@@H]3CC=C4C[C@@H](O)CC[C@]4(C)[C@H]3CC[C@@]21C,25%,70% (active),44.1%,11%,63%,75.4% (active),20%,71% (active),58.1%,8%,34%,-18%,-1%,59%,49.1%,16%,68%,65.5%
O=[N+]([O-])c1c(Cl)cccc1-c1c[nH]cc1Cl,12%,99% (active),92.8% (active),25%,98% (active),93.4% (active),19%,100% (active),93.5% (active),-1%,99% (active),90.9% (active),6%,99% (active),92.2% (active),44%,99% (active),37.8%
Cc1ccc(CC2(C(=O)O)Cc3ccc(C)cc3C2)cc1 (stereo not given),-1%,100% (active),78.3% (active),-12%,100% (active),86.3% (active),-10%,100% (active),89.3% (active),1%,100% (active),91.2% (active),6%,100% (active),91% (active),5%,99% (active),92.3% (active)
CCC(=O)OC1=C(Cl)C(=O)c2ccccc2C1=O,2%,98% (active),71.8% (active),4%,99% (active),27.2%,9%,99% (active),63.8%,2%,98% (active),0.15%,6%,99% (active),34.5%,14%,98% (active),55.4%
NC(=S)N1N=C2c3ccccc3CC[C@H]2[C@@H]1c1cccs1,-52%,20%,59.6%,-4%,40%,34.4%,-26%,63%,80.6% (active),0%,42%,43.1%,-11%,70% (active),60.2%,-17%,68%,51.3%
O=C(CC(O)c1ccccc1)Sc1ccccc1 (stereo not given),-1%,13%,72% (active),-2%,8%,50%,1%,42%,63.1%,-2%,-7%,-9.2%,-6%,4%,80% (active),-8%,20%,74% (active)
COc1ccc(OC)c(/C=C/c2ccnc3ccccc23)c1,-3%,98% (active),96.3% (active),-1%,97% (active),95.3% (active),-2%,98% (active),97.2% (active),-4%,97% (active),94.3% (active),-1%,97% (active),95% (active),-2%,97% (active),95.6% (active)
OCCN=Cc1cccs1,1%,3%,8.85%,-2%,5%,2.8%,-1%,2%,2.05%,0%,1%,13.7%,1%,2%,8.25%,-25%,5%,3.4%
Nc1ccc(Oc2ccc(-c3ccccc3)cc2)c(Cl)c1,61%,97% (active),97.8% (active),61%,98% (active),98.3% (active),72% (active),98% (active),98% (active),35%,97% (active),96.3% (active),78% (active),97% (active),98% (active),89% (active),97% (active),97.7% (active)
COC(=O)CC1C(=O)OCc2c1cc1n(c2=O)Cc2c-1nc1ccccc1c2OC (stereo not given),15%,77% (active),94.4% (active),4%,15%,9.05%,-4%,-1%,10%,-12%,-7%,20.4%,-2%,11%,12.7%,7%,1%,51.2%
O/N=C1/C(=C/c2ccc3c(c2)OCO3)CCCC1C(NO)c1ccc2c(c1)OCO2 (stereo not given),-2%,65%,82.3% (active),-2%,3%,90.5% (active),4%,50%,97% (active),-5%,25%,-7.15%,-2%,51%,38.4%,-3%,27%,97.4% (active)
O=C1CSC(=S)N1c1ccc(I)cc1,1%,34%,99% (active),-2%,11%,99% (active),2%,59%,99.2% (active),-2%,-8%,83.8% (active),-6%,26%,99% (active),0%,75% (active),98.7% (active)
O=C1CC2(CCN(CC3COc4ccccc4O3)CC2)C(=O)N1N1CCCCCC1 (stereo not given),51%,66%,77% (active),33%,41%,70.4% (active),62%,66%,82.8% (active),78% (active),83% (active),84% (active),48%,68%,85.5% (active),37%,75% (active),83.8% (active)
O=C1c2ccccc2C2(O)c3cc4ccccc4cc3OC12O (stereo not given),-7%,41%,52.2%,-15%,19%,52.2%,-16%,6%,43%,-10%,44%,37%,-6%,59%,44%,-24%,55%,72.7% (active)
CC(=O)/C(=C\c1cccs1)C(=O)CCN(C)C,11%,25%,9.05%,15%,28%,17.2%,10%,29%,34%,20%,27%,19.5%,4%,23%,-2.2%,22%,30%,50.1%
O=C1CSC2(CCN(CCCN3c4ccccc4Sc4ccc(Cl)cc43)CC2)N1,8%,100% (active),98.9% (active),-4%,45%,99.1% (active),3%,53%,99.3% (active),-11%,100% (active),99% (active),-2%,99% (active),97.5% (active),-17%,99% (active),91.2% (active)
CC(C)(CN1CCCCC1)C(/C=C/c1ccc(Cl)c(Cl)c1)=N\NC(=O)N/N=C(/C=C/c1ccc(Cl)c(Cl)c1)C(C)(C)CN1CCCCC1,42%,98% (active),90.5% (active),29%,99% (active),93.3% (active),41%,99% (active),92.8% (active),31%,98% (active),91.2% (active),39%,67%,91.8% (active),56%,99% (active),90% (active)
O=[N+]([O-])/C=C/c1ccco1,59%,99% (active),99.5% (active),9%,100% (active),99.3% (active),16%,100% (active),88.8% (active),8%,99% (active),98.5% (active),3%,99% (active),98.9% (active),22%,99% (active),98.9% (active)
COC(OC)(c1ccccc1)C(Br)Br,-21%,50%,85.8% (active),-18%,86% (active),93.2% (active),-24%,45%,89.3% (active),-7%,41%,90.4% (active),-25%,89% (active),90% (active),-12%,59%,84.8% (active)
COc1ccc(C(c2ccc(OC)cc2)c2ccccc2C(=O)O)cc1,-5%,64%,37.8%,-14%,31%,27.1%,16%,48%,35.1%,18%,39%,35.9%,20%,56%,18.1%,41%,73% (active),54.9%
O=c1oc2c/c(=C\c3ccccc3)c(=O)c3cccc1c3-2,-6%,97% (active),84.4% (active),-2%,95% (active),88.7% (active),12%,97% (active),81.2% (active),-7%,96% (active),87.2% (active),-7%,96% (active),86.7% (active),28%,96% (active),78.7% (active)
O=C1c2ccccc2C(=O)c2cc(N3C(=O)C=CC3=O)ccc21,54%,83% (active),90.7% (active),50%,89% (active),92% (active),96% (active),98% (active),91.5% (active),53%,99% (active),91.7% (active),97% (active),97% (active),87.8% (active),47%,80% (active),91.5% (active)
CN(C)CCCCN1c2ccccc2Sc2ccc(C(=O)c3ccccc3)cc21,0%,65%,99.8% (active),-2%,81% (active),99.8% (active),3%,79% (active),99.8% (active),2%,70% (active),99.3% (active),4%,77% (active),99.7% (active),0%,82% (active),99.6% (active)
CSC(=S)n1nc(-c2cccs2)c(N=Nc2ccccc2)c1C(F)(F)F,5%,97% (active),93% (active),-1%,98% (active),96.8% (active),8%,97% (active),93% (active),6%,97% (active),65.3%,2%,97% (active),78% (active),1%,95% (active),94.4% (active)
